# Only some compounds are listed: those with a hit (about 4.5% of all), similar ones and a draw of the others.
# DAX1 inh-1 – DAX1 (NR0B1) inhibitors on StAR promoter, primary screen, cell-based, luminescence, SF-1 (NR5A1), full-length DAX-1. HEK293T StAR-luciferase reporter, SF-1/DAX-1 repression relief. AID 652010, 2013. actives 1.1% (n = 370,000). inhibition, % at 6.8 µM;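 active = inhibition above the mean over all tested compounds plus 3 SD, cut at about 3.6% in these data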;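 note: 0% = DAX-1 cells with DMSO and 100% = cells lacking DAX-1 with DMSO; higher inhibition means more luminescence from relief of DAX-1 repression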
# GAA850 FXN act – FXN promoter activators, primary screen, cell-based, luciferase luminescence, HEK293 lucGAA850 | actives 0.56% (n = 360,000) | HEK293 lucGAA850 FXN promoter luciferase reporter, 24 h; percent of 10 µM SAHA response | activation, % at 6 µM;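 active = activation above the average of all compounds screened plus 3 SD, cutoff fixed separately per campaign, cut at about 7.5% in these data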;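 note: 0% = DMSO wells and 100% = 10 µM SAHA wells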
# hcDAF12 agonist – H. contortus DAF-12 nuclear receptor activators, primary screen, cell-based, luminescence, HEK293, lit1-tk-luc reporter; HEK293 hcDAF-12 lit1-tk-luc reporter; 0% DMSO, 100% Δ7-dafachronic acid; activation, % at 6.8 µM; actives 1.4% (n = 370,000); AID 652067, 2013;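 active = activation above the mean of all tested compounds plus 3 SD, cut at about 5.5% in these data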;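 note: 100% = response to 3 µM Δ7-dafachronic acid high control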
# ssDAF12 agonist – S. stercoralis DAF-12 nuclear receptor activators, primary screen, cell-based, luminescence, HEK293, GRIP1 co-expression, lit1-tk-luc. actives 1% (n = 370,000). HEK293 ssDAF-12/GRIP1 lit1-tk-luc reporter; % of 3 µM dafachronic acid response. Nuclear hormone receptor DAF-12 (Strongyloides stercoralis). activation, % at 6.8 µM. AID 652126, 2013;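 active = activation above the mean over all tested compounds plus 3 SD, cut at about 0.9% in these data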;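 note: 0% = DMSO-only wells and 100% = 3 µM delta7-dafachronic acid wells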
# DAX1 inh-2 – DAX1 (NR0B1) inhibitors, primary screen, cell-based, HEK293, Gal4-DAX1, luciferase luminescence; HEK293 Gal4-DAX1 luciferase reporter; actives 0.99% (n = 340,000); Nuclear receptor subfamily 0 group B member 1 (Homo sapiens), P51843; inhibition, % at 6.75 µM;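 active = inhibition above the mean over all tested compounds plus 3 SD, cut at about 4.2% in these data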;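 note: 0% = DAX1-transfected cells with DMSO and 100% = empty-vector control cells with DMSO; inhibition shows as a rise in luminescence from relieved DAX1 repression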
# Target sequence (P51843 207-470 limits assumed): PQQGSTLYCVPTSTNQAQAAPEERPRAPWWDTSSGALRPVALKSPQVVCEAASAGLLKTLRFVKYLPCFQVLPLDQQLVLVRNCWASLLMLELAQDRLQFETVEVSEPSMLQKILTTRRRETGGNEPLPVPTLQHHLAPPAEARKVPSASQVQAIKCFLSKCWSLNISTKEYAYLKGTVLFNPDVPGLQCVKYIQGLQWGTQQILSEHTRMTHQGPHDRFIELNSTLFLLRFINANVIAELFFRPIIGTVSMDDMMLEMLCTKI
# hgDAF12 agonist – H. glycines DAF-12 receptor agonists, primary screen, cell-based, luminescence, HEK293, GAL4 fusion, UAS-luciferase | Nuclear hormone receptor DAF-12 (Heterodera glycines), GAL4 fusion | HEK293 GAL4-hgDAF12 UAS-luciferase reporter, agonist luminescence; normalized to butyrate control | activation, % at 6.8 µM | actives 1.8% (n = 370,000) | AID 687014, 2013;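 active = activation above a cutoff set at the mean of all screened compounds plus 3 SD, cut at about 10% in these data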;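 note: 0% = DMSO wells and 100% = sodium butyrate wells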
# GAA30 FXN cntr – GAA30 FXN promoter activators, confirmation, counter-screen for GAA850 frataxin promoter activator project, cell-based, luminescence, HEK293, lucGAA30, triplicate; shares compounds with GAA850 FXN act; HEK293 lucGAA30 FXN promoter luciferase, 24 h; DMSO = 0%, 5 µM ipriflavone = 100%; activation, % at 6 µM; actives 66% (n = 1,900);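 active = mean activation above the mean of solvent-only control wells plus 3 SD, cut at about 22% in these data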;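 note: counterscreen of GAA850 promoter hits where activity marks nonselective or luminescence artifacts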
# FXN GAA850 conf – FXN GAA850 promoter activators in reporter cells, confirmation, cell-based, luminescence, HEK293 lucGAA850, triplicate; HEK293 lucGAA850 FXN promoter luciferase reporter, 24 h; 100% = activation by SAHA; actives 86% (n = 1,900); shares compounds with GAA850 FXN act; AID 588351, 2011; activation, % at 6 µM;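 active = mean activation above a set limit taken from the primary screen, cut at about 8% in these data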;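 note: 0% = DMSO wells and 100% = 10 µM SAHA wells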
# * marks the source's active call; other numbers are inactive results; . = not tested or not shown.
SMILES,DAX1 inh-1,GAA850 FXN act,hcDAF12 agonist,ssDAF12 agonist,DAX1 inh-2,hgDAF12 agonist,GAA30 FXN cntr,FXN GAA850 conf
CCCCn1cnc2c(SCc3ccc(Br)cc3)nc(N)nc21,-2,7.8*,-3,-2,-2,-4,29*,18*
C/C(=N\NC(=O)c1ccc(Cl)cc1)c1cccnc1,0,2,2,-1,2,1,.,.
COc1cc(C(=O)NC2CCN(C)CC2)ccc1Nc1ncc2c(n1)N(C1CCCCC1)CCC(=O)N2C,-2,-6,4,0,-1,-8,.,.
Cc1cc(C=C2C(=O)c3ccccc3C2=O)c(C)n1C,0,4,2,0,-1,4,.,.
CC(=O)N1CCN(C(=O)CCCNC(=O)c2ccc(Cl)cc2)CC1,-1,1,-1,-1,0,-2,.,.
COC(=O)[C@@H]1[C@@H](C#N)C2(c3ccccc3-c3ccccc32)N(c2ccc(Cl)cc2)N1C#N,-1,12*,-1,-1,-2,0,-16,19*
Cc1ccc(O)c(NC(=O)c2cc(-c3cccs3)on2)c1,1,9.9*,2,0,1,11*,87*,47*
O=C(CN1C(=O)c2cccc([N+](=O)[O-])c2C1=O)OCC(=O)N1CCCCC1,1,0,0,0,-1,-1,.,.
COC(=O)c1c(NC(=O)CN2CCC3(O)CCCCC3C2c2cc(OC)ccc2OC)sc(C)c1C (stereo unspecified),0,12*,-1,-2,1,-2,0,9.9*
COCCCNC(=O)C[C@H]1C[C@@]2(C(=O)OC)C(=C[C@H](C(C)(C)C)O[C@@H]2C)N(CCc2ccc(OC)c(OC)c2)C1=O,0,.,0,-1,.,2,.,.
Clc1ccccc1CSc1ncn(-c2ccccc2)n1,2,8.4*,5,0,4,11*,104*,35*
COC(=O)[C@]12C[C@H](CC(=O)N3CCC(c4ccccc4)CC3)C(=O)N(CCC3=CCCCC3)C1=C[C@H](C(C)C)O[C@@H]2C1CC1,0,.,0,-1,.,0,.,.
COc1ccc(Nc2ccc3c(c2)=NC2(CCCCC2)[N+]=3[O-])cc1,-3,17*,-3,-1,-2,-11,50*,106*
N#CC1=C(N)SC(N)=C(C#N)C1c1ccnc2ccccc12,0,-1,3,0,0,-1,.,.
COc1ccc(OCc2nc(N)nc(Nc3ccc(C)cc3)n2)cc1,1,8.8*,0,-1,1,3,67*,25*
COc1ccc(NC(=S)c2ccc3ccccc3n2)cc1,.,2,.,.,3,.,.,.
S=C(Nc1cccc(Br)c1)OC1CCC12CCC(c1ccccc1)CC2 (stereo unspecified),1,.,2,-1,.,8,.,.
O=C1/C(=C/c2cccs2)Cc2ccccc21,0,4,1,-1,-1,5,.,.
COC(=O)C1CCCN(C(=O)C2CCN(S(=O)(=O)c3ccccc3[N+](=O)[O-])CC2)C1 (stereo unspecified),0,.,2,-1,.,1,.,.
Cc1cc(O)c(NC(=O)c2ccc(Br)o2)cc1C,1,9.3*,5.8*,2.1*,0,13*,91*,27*
CC(=O)Nc1cccc(NC(=O)CSc2ncc(C(=O)Nc3ccccc3)c(=O)n2C)c1,1,9.7*,3,1,-2,4,21,15*
CNc1nc(Nc2ccc(Br)cc2)nc(N)c1[N+](=O)[O-],1,9.1*,6,1.2*,1,3,91*,42*
COc1cc(OC)c(OC)cc1/C=N/Nc1ncnc2c1[nH]c1ccccc12,0,7.9*,5,-1,0,1,16,18*
CC(C)(C)c1cc(C(=O)N/N=C/c2ccco2)n[nH]1,0,8.3*,2,0,1,1,73*,29*
Cc1ccc(NC(=S)NCc2ccccc2)cc1S(=O)(=O)N1CCCCC1,-1,-2,-4,-2,0,-5,.,.
SMILES,DAX1 inh-1,GAA850 FXN act,hcDAF12 agonist,ssDAF12 agonist,DAX1 inh-2,hgDAF12 agonist,GAA30 FXN cntr,FXN GAA850 conf
COc1ccc(-c2nnn3c2C2c4cc(-c5cccc(F)c5)ccc4CCN2C(=O)C3)cc1 (stereo unspecified),0,.,-1,0,.,0,.,.
Cc1oc(=O)c(NC(=O)c2ccccc2)cc1C(=O)c1ccccc1,0,8.2*,0,-1,4,6,100*,29*
CCOC(=O)c1oc2c(c1C)/C(=N/O)CCC2,0,8.0*,2,-1,1,5,65*,23*
CCOC(=O)c1ccc(N2Cc3ccccc3C2=NC(=O)c2cccs2)cc1,2,9.3*,-1,-1,0,1,53*,23*
O=C(Nc1nc(-c2ccccc2)cs1)C1COc2ccccc2O1 (stereo unspecified),0,-1,-1,-1,0,3,.,.
CC[C@@]12C(=O)N(c3cccc(F)c3)C(=O)N1[C@H](c1ccc(Br)cc1)[C@@H]1C(=O)N(C(C)(C)C)C(=O)[C@@H]12,0,15*,0,-1,-1,0,26*,13*
CCCCSc1nc2c([nH]1)c(=S)n(C)c(=O)n2C,-1,19*,0,-1,-1,-2,14,15*
O=C(Oc1c(CN2CCOCC2)cc(Cl)c2cccnc12)c1ccccc1F,-1,7.7*,1,-2,-3,-2,12,14*
Cc1cc(NC(=O)CCCS(=O)(=O)c2nc(-c3cccs3)cc(C(F)(F)F)n2)no1,-2,9.6*,-1,-1,-4,-3,-45,-1
CCc1cccc(CC)c1NC(=O)/C(C#N)=C/c1ccccc1C(F)(F)F,0,8.0*,1,-1,-1,-2,-12,13*
